Records with an inconclusive call do not appear. Activity calls are given as the source filed them. Calls come from the whole dose curve; as a rule, active = well fitted activation curve with a large enough effect; inconclusive = small, poorly fitted or top-dose-only effect; inactive = flat fitted curve, though single readings scatter.
Molecular target: Luciferin 4-monooxygenase (Photinus pyralis) (UniProt P08659)
Assay: FLuc inhibitory activity for the follow-up compounds in a cell-based translational read-through assay (72 hour incubation)
Details: GripTite 293 FLucUGA read-through, luminescence; series mostly up to 38.3 µM
Description: NCGC Assay Overview: Firefly (Photinus pyralis) luciferase is one of the most commonly used transcriptional reporters. It is considered one of the more dynamically responsive reporters - that is, responsive to changes in reporter transcription - as it requires no post-translational modifications and is enzymatically active directly after protein synthesis (Wood, 1998). With no endogenous expression in mammalian cells and without the requirement of external excitation, it offers very little background signal, thus generally providing excellent signal to background for most assays. Previous profiling work to determine the prevalence of compounds that affect FLuc enzymatic activity (PubChem AID 411) identified that ~3% of the MLSMR library (then at ~72K) inhibited FLuc (Auld et al., 2008). […] Of the compounds identified in this profile that inhibited FLuc, 151 compounds were selected for further analysis, in an effort to better understand their mode of inhibiting FLuc. The assay described here was to determine the activity of the compounds in a cell-based firefly luciferase reporter gene assay originally designed to identify compounds that enchanced translational read-through of a FLuc cDNA that contained a premature stop codon (Auld et al., 2009; Auld et al., 2010). Compounds that enhance translational read-through or compounds that stabilize FLuc intracellularly are identified as active compounds in the assay.
NCGC Assay Protocol Summary: Reagents: Transient transfection of FlucUGA construct: TransFast Transfection Reagent (Promega #E2431); FLucUGA construct (refer to Auld et al., 2009) #GripTite 293 MSR Cell Line (Invitrogen #R795-07) #Complete growth media: DMEM (Invitrogen #11965), 10% HIFBS, 0.1mM MEM NEAA, 5mL/L pen-strep (of 5000U/mL stock), 600ug/mL Geneticin #Assay media: DMEM without phenol red (Invitrogen #21063), 5% charcoal-stripped HIFBS (Hyclone #SH30071.03), 0.1mM MEM NEAA In-house detection reagent: 300mM Tris-HCl, 300mM Trizma base, 300mM MgCl, 1% Triton-X100, 5mM DTT, 500uM Coenzyme A trilithium salt (Sigma #C3019),450uM ATP (Sigma #A7699), 1mM D-luciferin sodium salt monohydrate (Biosynth #L8240) Control compounds used were two known firefly luciferase inhibitors (3-(5-(3-chlorophenyl)-1,2,4-oxadiazol-3-yl)benzoic acid and 5-(2-fluorophenyl)-3-phenyl-1,2,4-oxadiazole), and DMSO. Assay Summary: Transient transfection of FlucUGA construct: Day 1: GripTite cells were plated in T175 flasks at a density of 1.75 x 10^7 cells/T175 flask in complete growth media without Geneticin and allowed to grow ON in a 37 degrees Celsius incubator. Day 2: Cells in T175 flask were transfected - with 10ug of DNA and 30uL Transfast in 12mL complete growth media without serum and without Geneticin for 4 hours at 37 degrees Celsius. After incubation, cells were trypsinized, spun down, and resuspended to a concentration of 3.3 x 10^5 cells/mL in assay media. 6uL of cells in assay buffer were dispensed at 2000cells/well (3.3 x 10^5 cells/mL) into Greiner solid-white TC-treated 1536-well plates using a Multidrop Combi (Thermo Fisher Scientific). Plates were incubated for one hour at 37 degree Celsius, 95% humidity, 5% CO2. These assay plates were then treated with 23nL of compound or DMSO using a Kalypsys pin tool, which allows for delivery of a 12-point titration of each compound to the assay plate, with a final compound concentration ranging from approximately ~38uM to 0.2nM. Assay plates were then incubated for 72 hours. After incubation, plates were washed three times with DPBS (7uL/well). After the third wash, 6uL of DPBS was added to each well. 3uL of 3X luciferase detection reagent was then added to each well using a flying reagent dispenser (FRD). After a 15 minute incubation to allow for cell lysis, luciferase activity was measured using a ViewLux CCD imager (PerkinElmer), with an average exposure time of 2-12 seconds.

Luciferin 4-monooxygenase (Photinus pyralis), sequence (P08659 whole entry, looked up): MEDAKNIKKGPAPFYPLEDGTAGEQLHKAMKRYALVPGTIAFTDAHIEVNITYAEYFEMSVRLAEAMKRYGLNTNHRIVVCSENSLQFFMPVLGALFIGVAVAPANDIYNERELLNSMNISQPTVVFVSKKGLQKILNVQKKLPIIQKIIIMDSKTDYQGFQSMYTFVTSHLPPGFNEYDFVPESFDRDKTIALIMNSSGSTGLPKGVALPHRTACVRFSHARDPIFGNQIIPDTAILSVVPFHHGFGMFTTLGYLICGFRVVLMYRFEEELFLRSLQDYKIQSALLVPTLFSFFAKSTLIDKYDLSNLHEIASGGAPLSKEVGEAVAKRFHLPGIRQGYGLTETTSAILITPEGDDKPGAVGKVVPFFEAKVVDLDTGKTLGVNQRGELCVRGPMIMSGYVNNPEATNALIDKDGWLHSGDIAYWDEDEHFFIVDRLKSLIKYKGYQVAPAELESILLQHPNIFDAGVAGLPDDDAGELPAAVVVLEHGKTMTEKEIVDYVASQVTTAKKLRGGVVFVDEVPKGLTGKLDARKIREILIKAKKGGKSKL

Potency, active:
COc1cccc(-c2nc3ccccc3s2)c1 3.56 µM
COc1ccc(-c2cccc(C(=O)Nc3cccc(C(=O)O)c3)c2)cc1 12.6 µM
O=C(Nc1ccc(-c2nc3ccccc3s2)cc1)C1=COCCO1 0.318 µM
Cc1ccc2sc(-c3ccc(N)cc3)nc2c1 0.356 µM
Nc1ccc(-c2nc3cc(N)ccc3s2)cc1 22.5 µM
COc1ccc(-c2nc3ccccc3s2)cc1O 14.2 µM
Oc1ccc(-c2nc3ccccc3s2)c(O)c1 12.6 µM
CN(C)c1cccc(C(=O)Nc2ccc(-c3nc4ccccc4s3)cc2)c1 1.79 µM
Nc1ccc(-c2nc3ccc(C(=O)O)cc3s2)cc1 0.159 µM
CCOc1ccc2nc(NC(=O)c3cccnc3)sc2c1 3.56 µM

Potency, inactive:
Cc1cccc(C(=O)Nc2ccccc2C(=O)Nc2ccc(C(=O)O)cc2)c1
Cc1cccc(C(=O)Nc2ccc(-c3nc4ccccc4s3)cc2Cl)c1
COc1ccc2nc(NC(=O)CCc3ccc(OC)c(OC)c3)sc2c1
O=C(Nc1ccccc1C(=O)O)c1cc(S(=O)(=O)Nc2cccc(F)c2)ccc1Cl
COc1cc(OC)cc(C(=O)Nc2ccc(-c3nc4ccccc4s3)c(C)c2)c1
CC(C)(C)NC(=O)c1ccccc1-c1nc2ccccc2s1
O=C(Nc1ccccc1C(=O)O)c1cccc(NC(=O)c2ccc(Br)o2)c1
CCCOc1cccc(C(=O)Nc2ccc(-c3nc4ccccc4s3)c(Cl)c2)c1
COc1ccc(-c2nc3ccccc3s2)cc1NC(=O)c1ccc(F)cc1
O=C(O)c1cccc(NC(=O)c2cccc(S(=O)(=O)N3CCc4ccccc4C3)c2)c1
CCOc1ccc2nc(NC(=O)c3cc([N+](=O)[O-])ccc3N3CCOCC3)sc2c1
O=C(Nc1ccccc1C(=O)O)c1cc(S(=O)(=O)Nc2ccccc2)ccc1Cl
COc1cc(C(=O)Nc2cc(C)c(O)c(-c3nc4ccccc4s3)c2)cc(OC)c1OC
COc1ccc2nc(NC(=O)c3ccc(S(=O)(=O)N4CCCC(C)C4)cc3)sc2c1 (stereo not given)
O=C(Nc1ccc(Cl)cc1-c1nc2ccccc2s1)c1ccco1
O=C(Cc1ccccc1)Nc1ccc(C(=O)Nc2ccccc2C(=O)O)cc1
CN(C)S(=O)(=O)c1ccc(C(=O)Nc2cccc(C(=O)O)c2)cc1
O=C(O)c1cccc(NC(=O)c2ccc(S(=O)(=O)c3ccccc3)cc2)c1
COc1cccc(OC)c1C(=O)Nc1cccc(C(=O)Nc2cccc(C(=O)O)c2)c1
O=C(O)c1cccc(NC(=O)c2ccccc2NC(=O)c2ccco2)c1
CCc1noc(C)c1C(=O)Nc1nc2ccc(OC)cc2s1
CC(=O)Nc1cccc(C(=O)Nc2ccccc2C(=O)O)c1
O=C(Nc1ccccc1C(=O)O)c1ccc(NC(=O)C2CCCCC2)cc1
COc1c(C)cccc1C(=O)Nc1ccc(-c2nc3ccccc3s2)c(Cl)c1
COc1ccc(CC(=O)Nc2cccc(C(=O)Nc3ccccc3C(=O)O)c2)cc1OC
O=C(Nc1ccccc1C(=O)O)c1cccc(NC(=O)c2ccccc2Br)c1
Cc1c(NC(=O)c2cccs2)cccc1-c1nc2ccccc2s1
O=C(O)c1ccccc1NC(=O)c1ccccc1Nc1ccccc1
CC(C)c1ccc(C(=O)Nc2ccc(-c3nc4ccccc4s3)c(Cl)c2)cc1
O=C(Nc1ccccc1C(=O)O)c1ccc(NC(=O)C2CCCO2)cc1 (stereo not given)

From PubChem BioAssay AID602478 (National Center for Advancing Translational Sciences (NCATS), 2012)
